Laboratory results: PubChem BioAssay (EPA / NIEHS)
Activity calls are given as the source filed them. Rule for the calls: active = hit-call score of the fitted dose curve at least 0.9, where 1 is the maximum; inactive = score below 0.9.

Experiment: ATG_FoxO_CIS: Attagene CIS-FACTORIAL HepG2 Assay for human Forkhead box O (FoxO) (AID 2282943)
Details: HepG2 Attagene cis-reporter, FoxO element, mRNA; actives raise or lower the signal
Experimental: ATG_CIS is a cell-based, multiplexed-readout assay that uses HepG2, a human liver cell line, with measurements taken at 24 hours after chemical dosing in a 24-well plate.ATG_FoxO_CIS is one of 52 assay component(s) measured or calculated from the ATG_CIS assay. It is designed to make measurements of mRNA induction, a form of inducible reporter, as detected with fluorescence intensity signals by Reverse transcription polymerase chain reaction (RT-PCR) and Capillary electrophoresis technology.Data from the assay component ATG_FoxO_CIS was analyzed into 1 assay endpoint. This assay endpoint, ATG_FoxO_CIS, was analyzed with bidirectional fitting relative to DMSO as the negative control and baseline of activity. Using a type of inducible reporter, measures of mRNA for gain or loss-of-signal activity can be used to understand the reporter gene at the transcription factor-level as they relate to the gene FOXO1 and FOXO3. Furthermore, this assay endpoint can be referred to as a primary readout, because this assay has produced multiple assay endpoints where this one serves a reporter gene function. To generalize the intended target to other relatable targets, this assay endpoint is annotated to the dna binding intended target family, where the subfamily is forkhead box protein.
Human liver HepG2 cells are transiently transfected with multiple reporter transcription units (MRTUs) in 6-well plates using FuGene 6 reagent (Roche; 3 ml FuGene/1 mg DNA). The MRTU constructs are regulated by a cis-regulating element (promoter). […] A major difference between the CIS and TRANS system is that in CIS activities of endogenous TFs are measured, whereas the TRANS assay evaluates changes in activities of exogenous, chimeric NR-Gal4 proteins. […] At the end of 24 hour incubation, total RNA was isolated using TriZol reagent (Invitrogen). The isolated RNA is then reverse-transcribed using oligo(dT) primer and Mo-MLV reverse transcriptase (Invitrogen) with DNAse I (Ambion) treatment for 30 min. The one-tenth of the produced cDNA was amplified by PCR using Taq DNA polymerase (Invitrogen) and two reporter sequence-specific primers. The PCR products were fluorescently labeled by primer extension with 6-arboxyfluorescein (6-FAM) 5'-labeled reporter sequence-specific primer (2 min at 95 C, 20 s at 68 C and 10 min at 72 C) and these products were digested with 5U of HpaI (New England Biolabs) for 2h at 37 C. The fragments were purified using Qiaquick PCR columns (Qiagen), analyzed on an ABI 3130xL genetic analyzer (Applied Biosystems) with peak positions identified by using a set of X-rhodamine (ROX)-labeled MapMarker1000 molecular weight standards (BioVentures). The raw capillary electrophoresis data was processed using Attagraph software (Attagene).

Compound	outcome	AC50
CCCOCC(=Nc1ccc(Cl)cc1C(F)(F)F)n1ccnc1	inactive	–
CCOC(=O)COc1cc(-c2nn(C)c(OC(F)F)c2Cl)c(F)cc1Cl	inactive	–
CC(C)=CC1C(C(=O)OCN2C(=O)C3=C(CCCC3)C2=O)C1(C)C (stereo not given)	inactive	–
CCOP(=S)(OCC)Oc1ccc([N+](=O)[O-])cc1	inactive	–
CNC(=O)Oc1cccc2c1OC(C)(C)O2	inactive	–
Cc1ccn2nc(S(=O)(=O)Nc3c(F)cccc3F)nc2n1	inactive	–
CN(C)[C@@H]1C(=O)C(C(N)=O)=C(O)[C@@]2(O)C(=O)C3=C(O)c4c(O)cccc4[C@@](C)(O)[C@H]3[C@H](O)[C@@H]12	inactive	–
CSc1nc(NC(C)C)nc(NC(C)C)n1	inactive	–
Nc1c(Cl)cc([N+](=O)[O-])cc1Cl	inactive	–
C#CCC1=C(C)C(OC(=O)C2C(C=C(C)C)C2(C)C)CC1=O (stereo not given)	–	90.3 µM (active)
CCCOc1nn(C(=O)NS(=O)(=O)c2ccccc2C(=O)OC)c(=O)n1C	inactive	–
O=[N+]([O-])c1cc(C(F)(F)F)c(Cl)c([N+](=O)[O-])c1Nc1ncc(C(F)(F)F)cc1Cl	inactive	–
COP(=O)(OC)SCn1c(=O)oc2cc(Cl)cnc21	inactive	–
CCOP(=S)(Oc1cnc(C(C)(C)C)nc1)OC(C)C (stereo not given)	inactive	–
C[Si](Cn1cncn1)(c1ccc(F)cc1)c1ccc(F)cc1	inactive	–
CCc1cccc(CC)c1N(COC)C(=O)CCl	inactive	–
CCOP(=O)(OCC)Oc1cc(C)nc(C(C)C)n1	inactive	–
CC(C1CC1)C(O)(Cn1cncn1)c1ccc(Cl)cc1 (stereo not given)	inactive	–
O=C(O)c1cc(Oc2ccc(C(F)(F)F)cc2Cl)ccc1[N+](=O)[O-]	inactive	–
CSC1=N[C@@](C)(c2ccccc2)C(=O)N1Nc1ccccc1	inactive	–

Compound	outcome	AC50
CC(C)N(C(=O)SCC(Cl)=C(Cl)Cl)C(C)C	inactive	–
CCOP(=O)(NC(C)C)Oc1ccc(SC)c(C)c1 (stereo not given)	inactive	–
CNc1cnn(-c2cccc(C(F)(F)F)c2)c(=O)c1Cl	inactive	–
N#CSCSC#N	inactive	–
CC(Oc1cccc(Cl)c1)C(=O)O (stereo not given)	inactive	–
CN(C)NC(=O)CCC(=O)O	inactive	–
CN(C)C(=O)Nc1cccc(C(F)(F)F)c1	inactive	–
CC1=NNC(=O)N(/N=C/c2cccnc2)C1	inactive	–
CCc1cnc(C2=NC(C)(C(C)C)C(=O)N2)c(C(=O)O)c1 (stereo not given)	inactive	–
CCCCN(CC)c1c([N+](=O)[O-])cc(C(F)(F)F)cc1[N+](=O)[O-]	inactive	–
COc1ccc(C(=CC(=O)N2CCOCC2)c2ccc(Cl)cc2)cc1OC	inactive	–
CCOP(=S)(OCC)Oc1cc(C)nc(C(C)C)n1	inactive	–
CCc1cccc(C)c1N(C(=O)CCl)C(C)COC (stereo not given)	inactive	–
Nc1nc(N)nc(NC2CC2)n1	inactive	–
C[N+]1(C)CCCCC1	inactive	–
CNC(=O)ON=C(SC)C(=O)N(C)C	inactive	–
CCCCOC(=O)c1ccccc1C(=O)O	inactive	–
CCC(CC)Nc1c([N+](=O)[O-])cc(C)c(C)c1[N+](=O)[O-]	inactive	–
CC(=NC#N)N(C)Cc1ccc(Cl)nc1	inactive	–
CCOP(=S)(OCC)OC(Cl)C(Cl)(Cl)Cl (stereo not given)	inactive	–
